According to PubChem BioAssay (NCATS):
Where “and” joins values, the source holds several entries; their conditions need not be identical. Identical values can stand only once. Results filed as inconclusive are left out. Calls of active or inactive are those of the source. Unless noted, calls come from the whole dose curve; as a rule, active = well fitted curve in the direction sought with a large enough effect; inconclusive = small, poorly fitted or top-dose-only effect, or another doubt; inactive = no such curve, though single readings can be large; an effect the other way counts as inactive or inconclusive.

Columns and labels:
[1] = biological target: Cellular tumor antigen p53 (Homo sapiens) (UniProt P04637); experiment: Primary qHTS for small molecule compounds that upregulate eGFP-tagged delta133p53alpha (in N-terminal) cells. (AID 2060322); details: NCI-H358 eGFP-delta133p53alpha fluorescence, 24 h; activation: active compounds read high;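 note: series mostly up to about 56 µM; 0% = DMSO vehicle and 100% = reference activator; nearly all actives have a fitted effect of over 75% in size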
Method in brief: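 NCI-H358 cells pre-induced 24 h with 10 ng/ml doxycycline to express N-terminal eGFP-delta133p53alpha, then dosed 24 h at 37C without doxycycline; fixed, Hoechst-stained, GFP intensity by laser scanning cytometry, normalized to DMSO (0%) and 57.5 uM 5-azacytidine (100%).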

[2] = biological target: Cellular tumor antigen p53 (Homo sapiens) (UniProt P04637); experiment: Primary qHTS for small molecule compounds that upregulate eGFP-tagged delta133p53alpha (in C-terminal) cells. (AID 2060324);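 note: 0% = DMSO wells and 100% = 57.5 µM 5-azacytidine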
Method in brief: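 In this qHTS, GFP-tagged delta133p53alpha levels are measured in fixed NCI-H358 cells after 24 h compound exposure at 37 °C. The cells are pre-induced with 100 ng/ml doxycycline, and signal is normalized to DMSO-treated wells as 0%.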

[3] = biological target: Aldehyde dehydrogenase, mitochondrial (Homo sapiens) (UniProt P05091); experiment: qHTS for Inhibitors of the Aldehyde Dehydrogenase Family (ALDH2) Validation screens (AID 2061302; active = well fitted inhibition curve with a large enough effect; title and protocol of this record describe different tests;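 note: plate controls were DMSO vehicle for no effect and maximal DPI positive control response for full effect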)
[4] = biological target: Retinaldehyde dehydrogenase 3 (Homo sapiens) (UniProt P47895); experiment: qHTS for Inhibitors of the Aldehyde Dehydrogenase Family (ALDH1A3) Validation screen (AID 2061312); note: % is set by controls: 0 for no effect and ±100 for the full control effect; nearly all actives have a fitted effect of over 45% in size

Sequence of Cellular tumor antigen p53 (Homo sapiens) (P04637 whole entry, looked up): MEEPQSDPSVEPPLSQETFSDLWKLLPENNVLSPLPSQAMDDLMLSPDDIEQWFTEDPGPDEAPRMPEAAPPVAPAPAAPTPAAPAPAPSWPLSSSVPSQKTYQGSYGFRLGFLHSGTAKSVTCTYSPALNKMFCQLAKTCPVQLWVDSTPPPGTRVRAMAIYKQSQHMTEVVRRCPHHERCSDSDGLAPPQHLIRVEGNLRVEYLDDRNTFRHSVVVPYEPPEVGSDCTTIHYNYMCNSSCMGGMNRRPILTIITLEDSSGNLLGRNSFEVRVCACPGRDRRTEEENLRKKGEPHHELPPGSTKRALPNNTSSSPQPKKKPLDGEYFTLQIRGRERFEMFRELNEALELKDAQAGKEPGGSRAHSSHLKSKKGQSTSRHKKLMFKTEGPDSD

O=C(O)C1CN(CCCP(=O)(O)O)CCN1 (centres undefined)
inactive: activation [1] -32.5% | Potency [2] | Potency [3] | Potency [4]

C[N+](C)(C)CCCCCCCCCC[N+](C)(C)C
inactive: activation [1] -20.9% and 13% | Potency [2] | Potency [3] | Potency [4]

CCOC(=O)C12CC1/C(=N/O)c1ccccc1O2 (centres undefined)
inactive: activation [1] -19.2% | Potency [2] | Potency [3] | Potency [4]

C=C1C[C@@]23CC[C@H]4[C@@](C)(CCC[C@@]4(C)C(=O)O)[C@@H]2CC[C@]1(O)C3
inactive: activation [1] 9.04% | Potency [2] | Potency [3] | Potency [4]

CNC(=O)[C@H]1O[C@@H](n2cnc3c(NCc4cccc(I)c4)ncnc32)[C@H](O)[C@@H]1O
inactive: activation [1] -36.7% | Potency [2] | Potency [3] | Potency [4]

CCCOC(=O)c1c(-c2ccccc2)nc(CC)c(C(=O)SCC)c1CCC
inactive: activation [1] -30.9% | Potency [2] | Potency [3] | Potency [4]

CN(C)CC/C=C1\c2ccccc2COc2ccccc21
inactive: activation [1] -10.9% and -21.6% | Potency [2] | Potency [3] | Potency [4]

c1ccc2nc(C3=NCCN3)ccc2c1
inactive: activation [1] 5.83% | Potency [2] | Potency [3] | Potency [4]

CC(=O)Nc1nnc(S(N)(=O)=O)s1
inactive: activation [1] 21.8% and -10.7% | Potency [2] | Potency [3] | Potency [4]

CC(C)(C)NC[C@H](O)COc1nsnc1N1CCOCC1
inactive: activation [1] -9.94% | Potency [2] | Potency [3] | Potency [4]

CCCn1c(=O)c(C)cn2nc(N)nc12
inactive: activation [1] -37.9% | Potency [2] | Potency [3] | Potency [4]
